From PubChem BioAssay (NCATS) come the findings set out here.

Experiment [1] relates to C33A. Description: Primary qHTS to identify gynecologic anti-cancer compounds using libraries of approved drugs and bioactive compounds (AID 1345084). Also: nearly all actives have a fitted effect of over 55% in size. Also: potency is read from the fitted curve at half-maximal effect. Conditions: Gynecologic cancer cell panel viability, ATPlite luminescence, 48 h; series mostly up to 57.5 µM. An outline of the steps:
(§1)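 Five-concentration response, 48 h; readout is ATP-driven luciferase luminescence.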

In experiment [2] the test system is CAOV3. The description is as above. Conditions: Gynecologic cancer cell panel viability, ATPlite luminescence, 48 h; series mostly up to 57.5 µM. The procedure, abridged: as §1
For experiment [3], the system named is CASKI. The description is as above. Conditions: Gynecologic cancer cell panel viability, ATPlite luminescence, 48 h; series mostly up to 57.5 µM. The procedure, abridged:
as §1

Experiment [4] deals with Es-2. The description is as above. Conditions: Gynecologic cancer cell panel viability, ATPlite luminescence, 48 h; series mostly up to 57.5 µM. The procedure, abridged:
as §1

Experiment [5] concerns HeLa. The description is as above. Conditions: Gynecologic cancer cell panel viability, ATPlite luminescence, 48 h; series mostly up to 57.5 µM. The procedure, abridged:
as §1
Background: ATP-based viability assays read luminescence as a measure of living cells.

Experiment [6] relates to Hek293T. The description is as above. Conditions: Gynecologic cancer cell panel viability, ATPlite luminescence, 48 h, control line for the selectivity index; series mostly up to 57.5 µM. The procedure, abridged:
as §1

Experiment [7] deals with JEG-3. The experiment is described as above. Conditions: Gynecologic cancer cell panel viability, ATPlite luminescence, 48 h; series mostly up to 57.5 µM. The procedure, abridged: as §1
Experiment [8] concerns OV90. Described as above. Conditions: Gynecologic cancer cell panel viability, ATPlite luminescence, 48 h; series mostly up to 57.5 µM. The procedure, abridged: as §1
The subject of experiment [9] is PA-1. The experiment is described as above. Conditions: Gynecologic cancer cell panel viability, ATPlite luminescence, 48 h; series mostly up to 57.5 µM. An outline of the steps:
as §1

In experiment [10] the test system is SKOV3. Described as above. Conditions: Gynecologic cancer cell panel viability, ATPlite luminescence, 48 h; series mostly up to 57.5 µM. An outline of the steps: as §1
The test system of experiment [11] is Tov-21-G. The experiment is described as above. Conditions: Gynecologic cancer cell panel viability, ATPlite luminescence, 48 h; series mostly up to 57.5 µM. An outline of the steps: as §1
Experiment [12] relates to Tov112D. Described as above. Conditions: Gynecologic cancer cell panel viability, ATPlite luminescence, 48 h; series mostly up to 57.5 µM. The procedure, abridged:
as §1

In experiment [13] the test system is UISO. Description: qHTS assay to identify novel small-molecules to repurpose for Merkel cell carcinoma treatment (AID 1296009). Also: nearly all actives have a fitted effect of over 60% in size. Conditions: MCC and control cell lines, CellTiter-Glo viability, 72 h; series mostly up to 46 µM. An outline of the steps:
(§2)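 Cell viability measured by CellTiter-Glo following 72 hr compound treatment at 37 degree celsius, with NPC and MIPE libraries tested in 8- and 11-point concentration series.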
For orientation: In qHTS, concentration-response curves come from the screen itself.

The subject of experiment [14] is WaGa. The description is as above. Conditions: MCC and control cell lines, CellTiter-Glo viability, 72 h; series mostly up to 46 µM. An outline of the steps:
as §2

Records with an inconclusive call do not appear. Unmarked numbers belong to inactive results. Activity calls are given as the source filed them. Calls follow the shape of the dose curve; as a rule, active = well fitted curve in the direction sought with a large enough effect; inconclusive = small, poorly fitted or top-dose-only effect, or another doubt; inactive = no such curve, though single readings can be large; an effect the other way counts as inactive or inconclusive.
% is scaled to controls: 0 for no effect and ±100 for the full control effect.

With `C=C1C[C@]23C[C@H]1[C@@H](O)C[C@H]2[C@@]12C=C[C@H](O)[C@@](C)(C(=O)O1)[C@H]2[C@@H]3C(=O)O`, the Potency result in experiment [1], in experiment [2], in experiment [3], in experiment [4], in [5] and in experiment [6] was “inactive” throughout. The Potency result in experiment [7], in [8], in [9], in [10], in experiment [11] and in [12] was “inactive” throughout.

For `CC1(C)CCCC2(C)C(C(=O)O)=CCC12` (stereo not given), the Potency entry in [1], in experiment [2], in experiment [3], in experiment [4], in experiment [5] and in experiment [6] was “inactive” throughout. Further, the Potency result in [7], in experiment [8], in [9], in experiment [10] and in experiment [11] was “inactive” each time.

On to `CC(C)C(CO)Nc1nc(Nc2ccc(C(=O)O)c(Cl)c2)c2ncn(C(C)C)c2n1` (stereo not given), for which the Potency entry in [1], in experiment [2], in experiment [3], in experiment [4], in [5] and in experiment [6] was “inactive” in each case. Also, the Potency result in experiment [7], in experiment [8], in [9], in experiment [10], in [11] and in [12] was “inactive” each time.

With `CC1=CC(=O)CC(C)(C)C1CCC(C)O[C@@H]1O[C@H](CO[C@@H]2OC[C@@H](O)[C@H](O)[C@H]2O)[C@@H](O)[C@H](O)[C@H]1O` (stereo not given in full), the Potency entry in [1], in experiment [2], in experiment [3], in experiment [4], in experiment [5] and in [6] was “inactive” throughout. For the same compound, the Potency entry in experiment [7], in experiment [8], in [9], in [10], in experiment [11] and in [12] was “inactive” in each case.

For the compound `O=C(O)c1ccccc1NCCc1ccccc1`, the Potency entry in experiment [13], in experiment [14], in experiment [1], in [2], in experiment [3] and in [4] was “inactive” each time. Also, the Potency entry in experiment [5], in experiment [6], in experiment [7], in experiment [9], in [10] and in [11] was “inactive” throughout. In [12], the Potency entry was “inactive”.

Regarding `C=C1CC[C@H]2[C@@](C)(CCC(O)[C@@]2(C)CO)[C@@H]1CCC1=CCOC1=O` (stereo not given in full), the Potency entry in [1], in experiment [2], in experiment [3], in experiment [4], in experiment [5] and in experiment [6] was “inactive” each time. The Potency entry in experiment [7], in experiment [8], in experiment [9], in [10], in [11] and in experiment [12] was “inactive” throughout.

Turning to `C=CC(C)(O)CC/C=C(\C)C(=O)OC1C(O)C(CO)OC(OC(=O)C23CCC(C)(C)CC2C2=CCC4C5(C)CCC(OC6OC(COC7OCC(OC(C)=O)C(O)C7OC7OC(COC(C)=O)C(O)C(O)C7O)C(O)C(O)C6O)C(C)(C)C5CCC4(C)C2(C)C(O)C3O)C1OC1OCC(OC2OCC(O)C(OC3OCC(O)C(O)C3O)C2O)C(O)C1O` (stereo not given), the activity change, negative = cytotoxicity in experiment [1] is 7.05% [at 6.55 µM]; in experiment [2] it was -2.2% [at 6.55 µM]; in [3], -3.55% [at 6.55 µM]; in experiment [4] it was 1.1% [at 6.55 µM]; in experiment [5] it was 16.6% [at 6.55 µM]; in experiment [6] it was 1.48% [at 6.55 µM]. The activity change, negative = cytotoxicity in [7] was -3.21% [at 6.55 µM]; in experiment [8], -14.1% [at 6.55 µM]; in experiment [9], -0.479% [at 6.55 µM]; in experiment [10], 20.9% [at 6.55 µM]; in [11], 0.14% [at 6.55 µM]; in experiment [12], -2.19% [at 6.55 µM].

Turning to `COc1c2c(c(C)c3c1C(=O)OC3)O[C@@]1(C)CC(O)C(C(C)(C)O)[C@](C)(CCC(=O)O)[C@H]1C2` (stereo not given in full), the Potency result in experiment [1], in experiment [2], in experiment [3], in experiment [4], in experiment [5] and in [6] was “inactive” throughout. The Potency result in [7], in experiment [8], in [9], in experiment [10] and in experiment [12] was “inactive” in each case. For the same compound, the Potency in [11] is 6.31 µM (active).

As to `CC1=CC(=O)CC2C1(O)CCC(C)C21CC(c2ccoc2)OC1=O` (stereo not given), the Potency entry in experiment [1], in [2], in [3], in experiment [4], in experiment [5] and in experiment [6] was “inactive” each time. The Potency result in [7], in experiment [8], in [9], in experiment [10], in experiment [11] and in [12] was “inactive” throughout.

With `O=C(NCc1cccc(O)c1)c1cc2cc(F)ccc2[nH]1`, the Potency entry in [1], in experiment [2], in experiment [3], in [4], in experiment [5] and in [6] was “inactive” each time. Also, the Potency result in [7], in experiment [8], in [9], in [10], in experiment [11] and in experiment [12] was “inactive” each time.

`C=C(C)C1CCC(C)C12CC(O)C1(C)OC1C2OC(=O)C(N)CCC(=O)O` (stereo not given): the Potency result in experiment [1], in experiment [2], in experiment [3], in experiment [4], in [5] and in [6] was “inactive” each time. Further, the Potency result in experiment [7], in [8], in [9], in experiment [10], in [11] and in experiment [12] was “inactive” in each case.

Turning to `C/C=C/C(O)C1OC(=O)CC1Nc1ccc(C(=O)O)cc1` (stereo not given), the Potency result in [1], in experiment [2], in experiment [3], in [4], in [5] and in experiment [6] was “inactive” throughout. Also, the Potency entry in experiment [7], in [8], in [9], in experiment [10], in [11] and in experiment [12] was “inactive” in each case.

`C=C1C(=O)O[C@H]2[C@H]1CC/C(C)=C/CC[C@@]1(C)O[C@@H]21`: the Potency result in experiment [1], in experiment [2], in experiment [3], in [4], in experiment [5] and in [6] was “inactive” each time. The Potency entry in experiment [7], in experiment [8], in experiment [9], in experiment [10], in [11] and in experiment [12] was “inactive” throughout.

Take `COc1cc2c(cc1OC)CC(=O)N(CCCNC[C@H]1Cc3cc(OC)c(OC)cc31)CC2`: the Potency result in [1], in experiment [2], in [3], in [4], in experiment [5] and in experiment [6] was “inactive” each time. The Potency result in experiment [7], in experiment [8], in [9], in [10], in experiment [11] and in experiment [12] was “inactive” each time.

Regarding `CCOC(=O)c1cc(C#N)c(N2CCC(C(=O)NS(=O)(=O)Cc3ccccc3)CC2)nc1C`, the Potency result in experiment [1], in experiment [2], in experiment [3], in [4], in experiment [5] and in [6] was “inactive” in each case. In addition, the Potency result in [7], in experiment [8], in [9], in experiment [10], in experiment [11] and in experiment [12] was “inactive” in each case.
